Experimental data: PubChem BioAssay AID925 (National Center for Advancing Translational Sciences (NCATS), 2007)
Several values for one entry are separate records, joined by “and”; a condition that tells them apart may be missing. Equal entries are not always repeated. Among all 65,000 compounds or so, about 40 (0.06%) were called active. Calls come from the whole dose curve; as a rule, active = well fitted activation curve with a large enough effect; inconclusive = small, poorly fitted or top-dose-only effect; inactive = flat fitted curve, though single readings scatter. The entries come from a sample that favours actives as a whole.

assay: qHTS Assay for Modulators of Hemoglobin Beta Chain Splicing; settings: HBB splicing reporter cell assay, EGFP reporter with mutant IVS2-654 intron; Potency: activation; series mostly up to 46.1 µM; note: 0% is about no effect
How it was run: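 HeLa cells stably expressing EGFP interrupted by mutant beta-globin intron 2 (IVS2-654), 500/well in 2% FCS. Treated with compound for 2 days at 37C. Splicing correction scored as total well GFP intensity (488 nm excitation, 500-520 nm emission); 500 nM antisense PNA served as control.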

activation, inactive:
CN/C(=C\[N+](=O)[O-])NCCSCc1csc(CN(C)C)n1
c1ccc(CSCCc2ccncc2)cc1 2.45% [at 9.22 µM, normalised to 500 nM splice-correcting PNA]
CCNC(=S)NCC
CCn1ccnc1C[C@@H]1COc2ccccc2O1
O=C(O)[C@@H](O)Cc1ccccn1 2.62% [at 9.22 µM, normalised to 500 nM splice-correcting PNA]
c1ccc2c(c1)-c1ccccc1C2N1CC2CCC(CC2)C1 3.26% [at 9.22 µM, normalised to 500 nM splice-correcting PNA]
CCON=C1C(C)(C)C(C)(C)C(C)(C)C1(C)C 1.16% [at 9.22 µM, normalised to 500 nM splice-correcting PNA]
COC(=O)C1(Cc2ccccc2)C=C2C(=C(C)C(=O)C2C)CN1 (configuration not stated)
COC(=O)[C@@]1(Cc2ccc(OC)cc2)[C@H]2c3cc(C(=O)N4CCCC4)n(Cc4ccc(OC(F)(F)F)cc4)c3C[C@H]2CN1C(=O)c1ccccc1
ClC(Cl)(Cl)C(N1CCN(c2ccccc2)CC1)N1CCN(c2ccccc2)CC1 3.1% [at 9.22 µM, normalised to 500 nM splice-correcting PNA]
CCCC(C(=O)OCCN(CC)CC)(c1ccccc1)c1ccccc1
O=C(c1csnn1)N1CCC[C@@]2(CCN(Cc3nccs3)C2)C1
Cc1cnc(CNc2nc(-c3cccnc3)nc3ccccc23)cn1
CC/C=C/C/C=C/C/C=C/CCCCCCCC(=O)OCC
COC(=O)CCCCCN1C(=O)NC(c2ccc(-c3ccccc3)cc2)C(C(=O)OCc2ccccc2)=C1C (configuration not stated)
Cc1cccc(C(=O)O)c1
COC(=O)[C@@]1(Cc2ccc(F)cc2)[C@H]2c3cc(C(=O)N4CCCC4)n(C[C@H](O)CO)c3C[C@H]2CN1C(=O)c1ccccc1
Cc1cccc(Br)c1
COc1ccc(C(=O)N/N=C2/C(=O)c3c(C)cc(C)cc3CC2(C)C)cc1 3.55% [at 9.22 µM, normalised to 500 nM splice-correcting PNA]
CC(C)(O/N=C(\C(=O)N[C@@H]1C(=O)N2C(C(=O)[O-])=C(C[n+]3ccccc3)CS[C@@H]12)c1csc(N)n1)C(=O)O
O=C(O)[C@@H]1[C@@H](C(=O)O)[C@]23C[C@@]2(C(=O)O)[C@]2(C(=O)O)CCC3=C3CCCC312 0.251% [at 9.22 µM, normalised to 500 nM splice-correcting PNA]
Cc1c(NC(=O)c2cccnc2)c(=O)n(-c2ccccc2)n1C
CC[C@@H]1Cc2cc(O)ccc2C2=C1c1ccc(O)cc1C[C@H]2CC
O=C(c1ccco1)N1CCC[C@@]2(CCN(Cc3nccs3)C2)C1
Cc1nc2cnc(N3CCNCC3)nc2n(Cc2ccc(F)cc2)c1=O
CCCCC(CC)CN (configuration not stated)
COC(=O)[C@@H]1CC[C@H](C)[C@@H](c2ccc(C)cc2)N1C(=O)c1ccc(/C=N\O[C@@H](C)c2cn([C@H](CO)Cc3ccccc3)nn2)cc1 0.582% [at 9.22 µM, normalised to 500 nM splice-correcting PNA] and -0.794% [at 9.22 µM, normalised to 500 nM splice-correcting PNA]
CC1=C(C(=O)OCc2ccccc2)C(c2ccc(C(F)(F)F)cc2)NC(=O)N1CCCCCC(=O)O (configuration not stated)
COc1cccc(Cn2c(=O)c(CCc3ccccc3)nc3cnc(N(C)C)nc32)c1
OCCN1CCN(CC/C=C2\c3ccccc3Sc3ccc(C(F)(F)F)cc32)CC1
C=CC(=O)OCCOCCOCCOCCOC(=O)C=C
COc1cc([C@H]2c3cc4c(cc3[C@@H](O[C@@H]3O[C@H]5CO[C@@H](C)O[C@]5(O)C[C@H]3O)[C@@H]3COC(=O)[C@H]23)OCO4)cc(OC)c1O
Cc1c2c(nc3ccccc13)-c1cccc(=O)n1C2
COc1ccc(CNc2ncncc2-c2ccccc2OC)c(OC)c1
COC(=O)[C@@]1(C)C=C[C@@H](Cc2ccccc2)N1C(C)=O
CS(=O)(=O)N1CCC2(CC1)CN(c1ccncc1)C2
CC(C)(C)c1ccc(OC2C=CC(C#Cc3ccccc3)OC2CO)cc1 (configuration not stated) -0.074% [at 9.22 µM, normalised to 500 nM splice-correcting PNA]
